Among the test systems are T-47D breast; BT-549 breast; MDA-MB-435 melanoma; MCF7 breast; HCT-116 colon; HCC-2998 colon; KM12 colon; SW-620 colon.
Experiment in all cases: NCI-60 one-dose screen, 48 h (100 = growth as untreated, 0 = no growth, -100 = all killed)
Common to all, as to conditions: 10 µM unless noted

Compounds without any hit were thinned out: in the full panel of roughly 83,000, 20% have a hit.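 Cell lines were cultured in 96-well plates, exposed to a single compound concentration, and assessed for percent growth 48 hours later.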 Unmarked numbers belong to inactive results. Active and inactive are the calls of the source. Rule for the calls: active = growth percent below 10; inactive = the rest.

With `NC(=S)NNC1CCCCC1`, the growth with T-47D breast is 80%; in the assay with BT-549 breast it was 88.4%; in the assay with MDA-MB-435 melanoma it was 106%; with MCF7 breast it was 88.8%; in the assay with HCT-116 colon, 91.8%; in the assay on HCC-2998 colon, 100%. Besides, the growth with KM12 colon was 99.9%.
For the compound `c1ccc([Se]CCCN2CCN(CCC[Se]c3ccccc3)CC2)cc1`, the growth in the assay on T-47D breast is 111%; in the assay on BT-549 breast, 125%; with MDA-MB-435 melanoma it was -44.2% (active); with MCF7 breast, 110%; in the assay on HCT-116 colon, 74.5%; in the assay with HCC-2998 colon, 115%. Moreover, the growth in the assay with KM12 colon was 109%.
Regarding `COc1ccc2c(c1)nnc1c3cccnc3[nH]c21`, the growth was 6.14% (active) in the assay on T-47D breast; 4.75% (active) in the assay with BT-549 breast; 13.8% with MDA-MB-435 melanoma; -43.5% (active) in the assay on MCF7 breast; -74% (active) with HCT-116 colon; 40.6% with HCC-2998 colon. Moreover, in the assay with KM12 colon, the growth is 30%.
With `Nc1ncnc2c1c(C(F)(F)F)cn2[C@@H]1O[C@H](CO)[C@@H](O)[C@H]1O`, the growth was -0.423% (active) with T-47D breast; -10.2% (active) in the assay on BT-549 breast; 12.3% with MDA-MB-435 melanoma; 7.41% (active) with MCF7 breast; 8.38% (active) in the assay on HCT-116 colon; 7.21% (active) with HCC-2998 colon. The growth in the assay on KM12 colon was 4.05% (active).
Turning to `CCN(CC)CCC(C(=O)O)(c1ccccc1)c1ccccc1`, the growth in the assay on T-47D breast was 77.7%; in the assay on BT-549 breast, 95.6%; in the assay with MDA-MB-435 melanoma, 98.3%; with MCF7 breast it was 91.8%; in the assay with HCT-116 colon, 90.9%; in the assay on HCC-2998 colon, 106%. Further, the growth with KM12 colon is 100%.
Turning to `c1ccc2nc(Cn3cc[n+](Cc4ccc5ccccc5n4)c3)ccc2c1`, the growth in the assay on T-47D breast is 29.8%; in the assay with BT-549 breast, 33.7%; with MDA-MB-435 melanoma, 52.8%; with SW-620 colon, 77.8%; in the assay with HCC-2998 colon, 57.8%; with KM12 colon, 48%.
With `COc1cc(-c2nc3ccccc3s2)ccc1OCc1nc2n(n1)S(=O)(=O)c1ccccc1N2c1ccccc1`, the growth in the assay on T-47D breast is 101%; with BT-549 breast it was 104%; with MDA-MB-435 melanoma, 107%; with MCF7 breast, 105%; in the assay on HCT-116 colon, 99.5%; in the assay on HCC-2998 colon, 129%. Besides, the growth in the assay on KM12 colon was 101%.
For the compound `Cc1cn(-c2nc3c(c(NCc4ccccc4)n2)COCC3)c2cccc(C(N)=O)c12`, the growth was 62.7% [0.5 µM] with T-47D breast; 89% [0.5 µM] with BT-549 breast; 63.9% [0.5 µM] with MDA-MB-435 melanoma; 35.5% [0.5 µM] with MCF7 breast; 11.4% [0.5 µM] in the assay on HCT-116 colon; 69.9% [0.5 µM] with HCC-2998 colon. The growth in the assay with KM12 colon is 63.2% [0.5 µM].
Consider `O=C(Nc1cccc([N+](=O)[O-])c1)c1ccc2ccccc2c1O`, for which the growth was 35.8% in the assay on T-47D breast; 80% in the assay with BT-549 breast; 49.7% in the assay with MDA-MB-435 melanoma; 77% in the assay on MCF7 breast; 59.4% with HCT-116 colon; 67% with HCC-2998 colon. Also, in the assay on KM12 colon, the growth was 79.1%.
For the compound `CC(C)(C)OC(=O)NCc1cccc(N=C=S)c1`, the growth with T-47D breast was 11.2%; with BT-549 breast, 10.3%; with MDA-MB-435 melanoma it was 51%; with MCF7 breast it was 29.5%; in the assay with HCT-116 colon, 56.2%; in the assay with HCC-2998 colon, 57%. Also, the growth in the assay on KM12 colon was 51.6%.
`CCc1c(C)c2cc3nc(NCc4ccccc4)oc3c(C)c2oc1=O`: the growth is 47.2% in the assay on T-47D breast; 32.6% with BT-549 breast; 47.7% with MDA-MB-435 melanoma; 73.1% in the assay with MCF7 breast; 57.2% in the assay with HCT-116 colon; 79.6% in the assay on HCC-2998 colon. In the assay on KM12 colon, the growth was 83.5%.
Consider `CCCCN(CCCC)c1ccc(C(=N)c2ccc(N(C)C)cc2)cc1`, for which the growth was -23.3% (active) in the assay on T-47D breast; -72.4% (active) with BT-549 breast; -74.1% (active) in the assay with MDA-MB-435 melanoma; -52.9% (active) in the assay with MCF7 breast; -100% (active) with HCT-116 colon; -47.5% (active) with HCC-2998 colon. The growth in the assay with KM12 colon was -50.5% (active).
Take `CC(NCCC(c1ccccc1)c1ccccc1)c1ccccc1` (stereo not given): the growth with T-47D breast is 109%; in the assay on BT-549 breast, 83.1%; in the assay on MDA-MB-435 melanoma, 27%; in the assay with MCF7 breast, 74.8%; in the assay on HCT-116 colon, 42.8%; with HCC-2998 colon it was -31.1% (active). Also, the growth in the assay on KM12 colon was 41.5%.
As for `Clc1ccc2c(c1)nnn1c3ncccc3c(Br)c21`, the growth in the assay with T-47D breast was 60.7%; in the assay with BT-549 breast it was 72.1%; in the assay on MDA-MB-435 melanoma, 95.2%; with MCF7 breast, 64.2%; with HCT-116 colon, 68.4%; in the assay on HCC-2998 colon it was 108%. Moreover, in the assay on KM12 colon, the growth is 86.4%.
Consider `COc1cc2c(/C=C3/C(=O)Nc4ccc(O)cc43)c(Cl)n(Cc3cc(OC)c(OC)c(OC)c3)c2cc1C`, for which the growth in the assay with T-47D breast was 23.5%; in the assay with BT-549 breast, -7.31% (active); in the assay with MDA-MB-435 melanoma, 2.91% (active); in the assay with MCF7 breast, 3.36% (active); in the assay with HCT-116 colon it was 18.1%; in the assay on HCC-2998 colon, 85.5%. Also, in the assay with KM12 colon, the growth is 16.3%.
Take `O=C(Nc1ccc(-n2cc(-c3ccncc3)c(-c3ccc(O)c(Cl)c3)n2)cc1)Nc1cc(C(F)(F)F)cc(C(F)(F)F)c1`: the growth in the assay with T-47D breast is 33.2%; in the assay with BT-549 breast, 20.4%; in the assay on MDA-MB-435 melanoma, 54.6%; with MCF7 breast, 55.7%; in the assay on HCT-116 colon, 53.3%; with HCC-2998 colon, 79%. Moreover, the growth with KM12 colon is 48.7%.
With `COc1ccc(-c2cc(-c3nnc(SC/C(=N\O)c4ccccc4)n3-c3ccccc3)c3ccccc3n2)cc1`, the growth is 106% in the assay on T-47D breast; 108% with BT-549 breast; 108% in the assay on MDA-MB-435 melanoma; 102% in the assay on SW-620 colon; 103% with HCC-2998 colon; 98.9% with KM12 colon.
Turning to `Nc1ccc(S(=O)(=O)Nc2ccnn2-c2ccccc2)cc1`, the growth in the assay on T-47D breast is 104%; with BT-549 breast it was 116%; in the assay with MDA-MB-435 melanoma, 97%; in the assay on MCF7 breast it was 101%; with HCT-116 colon, 109%; in the assay on HCC-2998 colon, 98.8%. Moreover, the growth in the assay on KM12 colon is 105%.
On to `O=C(CNc1cccnc1)Nc1ccc(C(=O)/C=C/c2ccc(Cl)cc2)cc1`, for which the growth was 89.9% in the assay on T-47D breast; 89.7% with BT-549 breast; 68.5% in the assay with MDA-MB-435 melanoma; 74.3% with SW-620 colon; 86.2% with HCC-2998 colon; 69.3% with KM12 colon.
For `COc1ccc(/C=C/C(=O)c2ccc(Oc3ncnc4ccccc34)cc2)cc1OC`, the growth is 52.3% in the assay with T-47D breast; 60.6% in the assay on BT-549 breast; 39.1% in the assay on MDA-MB-435 melanoma; 8.88% (active) with MCF7 breast; -42.6% (active) in the assay on HCT-116 colon; 29.1% in the assay with HCC-2998 colon. For the same compound, in the assay with KM12 colon, the growth is 22.6%.
For the compound `Clc1ccc(OCc2nc(-c3ccccc3)n[nH]2)c(Cl)c1`, the growth with T-47D breast was 95.6%; with BT-549 breast, 100%; in the assay on MDA-MB-435 melanoma it was 97.7%; in the assay on SW-620 colon, 97%; in the assay on HCC-2998 colon, 99.8%; with KM12 colon, 101%.
`CC(=O)N1N=C(CCC(=O)c2nc3ccc([N+](=O)[O-])cc3[nH]2)OC1c1ccc(O)cc1` (stereo not given): the growth with T-47D breast is 85.5%; with BT-549 breast it was 101%; in the assay on MDA-MB-435 melanoma it was 105%; with SW-620 colon, 102%; with HCC-2998 colon it was 98.7%; in the assay with KM12 colon it was 95.8%.
For `CC(=O)O[C@@H]1[C@@H](OC(C)=O)[C@H](OC(C)=O)CO[C@H]1Nc1cccc2ccccc12`, the growth in the assay on T-47D breast was 86.6%; in the assay on BT-549 breast it was 89.1%; in the assay on MDA-MB-435 melanoma it was 102%; with SW-620 colon, 98.4%; in the assay on HCC-2998 colon, 94.2%; in the assay on KM12 colon it was 84.2%.
Turning to `CC(C(=O)O)N1C(N)=NNC1c1ccccc1O` (stereo not given), the growth was 59.7% with T-47D breast; 104% with BT-549 breast; 104% in the assay with MDA-MB-435 melanoma; 80.4% in the assay with MCF7 breast; 87.4% in the assay with HCT-116 colon; 92.7% with HCC-2998 colon. For the same compound, the growth with KM12 colon is 93.9%.
`Nc1ncnc2c1c(-c1ccc(Oc3ccccc3)cc1)nn2C[C@H]1SSC[C@H]1O`: the growth is -20.6% (active) in the assay with T-47D breast; 38.9% with BT-549 breast; -74.6% (active) in the assay with MDA-MB-435 melanoma; -53.9% (active) in the assay with MCF7 breast; -69.3% (active) in the assay on HCT-116 colon; 11.2% in the assay with HCC-2998 colon. Besides, the growth in the assay on KM12 colon is 9.93% (active).
`O=C(Nc1cccc(-n2ccc3c(NC(=O)c4ccccc4)ncnc32)c1)Nc1ccc(Cl)c(C(F)(F)F)c1`: the growth in the assay with T-47D breast is 21.6%; in the assay with BT-549 breast, 45.9%; with MDA-MB-435 melanoma, -7.53% (active); with MCF7 breast it was 20%; with HCT-116 colon, 17%; with HCC-2998 colon, 40.8%. Besides, the growth with KM12 colon is 12.5%.
As for `COc1ccc(C(=O)NC(=O)Nc2ccc3c(c2)NC(=O)/C3=C\c2[nH]c(C)c(CCC(=O)O)c2C)c(F)c1`, the growth was 21.5% with T-47D breast; 11.2% in the assay with BT-549 breast; 53.8% with MDA-MB-435 melanoma; 45.3% with MCF7 breast; 28.3% in the assay on HCT-116 colon; 46.8% in the assay with HCC-2998 colon. Besides, the growth in the assay on KM12 colon was 15.5%.
Turning to `Cc1ccc[n+](CC(=O)c2cccc3ccccc23)c1`, the growth with T-47D breast is 91.9%; in the assay with BT-549 breast it was 93.8%; with MDA-MB-435 melanoma, 102%; with MCF7 breast, 98.6%; with HCT-116 colon, 99.6%; with HCC-2998 colon it was 104%. In the assay with KM12 colon, the growth is 103%.
